# According to the supplement of paper PMC4466140:
# B1: unnamed (peptide)
# chain: SSAAPPPPPRRATPE
# B2: unnamed (peptide)
# chain: KTITLEVESSDTIDN
# Molecular target: AgAbp1
# Experiment: SPOT peptide array binding signal intensity (averaged, normalized) (arbitrary units (background-subtracted, floor 0; scale differs between SH3 domains)); higher = stronger binding of the SH3 domain to the peptide
# Summary of the method: (§1)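 GST-fused SH3 domains, from four yeast species, were produced in E. coli BL21(DE3) and captured on glutathione Sepharose. Membranes of cellulose carrying synthetic 15-mer peptides, in which cysteines had been replaced by serines, were exposed to each domain at 10 μg/ml overnight at 4°C in TBS-based blocking buffer. After anti-GST antibody, an HRP anti-mouse secondary and luminol, spots were imaged and quantified using Genespotter. Binding signal is normalized and background-subtracted spot intensity, averaged over replicates, in arbitrary units that differ between domains.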
row,Binder,SPOT peptide array binding signal intensity
1,B1,0.5

# Molecular target: AgBbc1
# Experiment: as above
# Summary of the method: as §1
row,Binder,SPOT peptide array binding signal intensity
1,B1,602

# Molecular target: AgBem1-D1
# Experiment: as above
# Summary of the method: as §1
row,Binder,SPOT peptide array binding signal intensity
1,B1,≤ 0

# Molecular target: AgBzz1-D1
# Experiment: as above
# Summary of the method: as §1
row,Binder,SPOT peptide array binding signal intensity
1,B1,122

# Molecular target: AgBzz1-D2
# Experiment: as above
# Summary of the method: as §1
row,Binder,SPOT peptide array binding signal intensity
1,B1,18

# Molecular target: AgCyk3
# Experiment: as above
# Summary of the method: as §1
row,Binder,SPOT peptide array binding signal intensity
1,B1,≤ 0

# Molecular target: AgFus1
# Experiment: as above
# Summary of the method: as §1
row,Binder,SPOT peptide array binding signal intensity
1,B1,4

# Molecular target: AgHof1
# Experiment: as above
# Summary of the method: as §1
row,Binder,SPOT peptide array binding signal intensity
1,B1,0.5

# Molecular target: AgHse1
# Experiment: as above
# Summary of the method: as §1
row,Binder,SPOT peptide array binding signal intensity
1,B1,11

# Molecular target: AgLsb1
# Experiment: as above
# Summary of the method: as §1
row,Binder,SPOT peptide array binding signal intensity
1,B1,355

# Molecular target: AgLsb4
# Experiment: as above
# Summary of the method: as §1
row,Binder,SPOT peptide array binding signal intensity
1,B1,1120

# Molecular target: AgMyo5
# Experiment: as above
# Summary of the method: as §1
row,Binder,SPOT peptide array binding signal intensity
1,B1,8

# Molecular target: AgNbp2
# Experiment: as above
# Summary of the method: as §1
row,Binder,SPOT peptide array binding signal intensity
1,B1,0.5

# Molecular target: AgRvs167
# Experiment: as above
# Summary of the method: as §1
row,Binder,SPOT peptide array binding signal intensity
1,B1,446

# Molecular target: AgSho1
# Experiment: as above
# Summary of the method: as §1
row,Binder,SPOT peptide array binding signal intensity
1,B1,3

# Molecular target: AgSla1-D1-D2
# Experiment: as above
# Summary of the method: as §1
row,Binder,SPOT peptide array binding signal intensity
1,B1,1

# Molecular target: AgSla1-D3
# Experiment: as above
# Summary of the method: as §1
row,Binder,SPOT peptide array binding signal intensity
1,B1,12

# Molecular target: CaAbp1-D1
# Experiment: as above
# Summary of the method: as §1
row,Binder,SPOT peptide array binding signal intensity
1,B1,28.5

# Molecular target: CaAbp1-D2
# Experiment: as above
# Summary of the method: as §1
row,Binder,SPOT peptide array binding signal intensity
1,B1,23

# Molecular target: CaBbc1
# Experiment: as above
# Summary of the method: as §1
row,Binder,SPOT peptide array binding signal intensity
1,B1,268

# Molecular target: CaBem1-D1
# Experiment: as above
# Summary of the method: as §1
row,Binder,SPOT peptide array binding signal intensity
1,B1,≤ 0

# Molecular target: CaBzz1-D1
# Experiment: as above
# Summary of the method: as §1
row,Binder,SPOT peptide array binding signal intensity
1,B1,1350

# Molecular target: CaBzz1-D2
# Experiment: as above
# Summary of the method: as §1
row,Binder,SPOT peptide array binding signal intensity
1,B1,293

# Molecular target: CaCyk3
# Experiment: as above
# Summary of the method: as §1
row,Binder,SPOT peptide array binding signal intensity
1,B1,≤ 0

# Molecular target: CaFus1
# Experiment: as above
# Summary of the method: as §1
row,Binder,SPOT peptide array binding signal intensity
1,B1,134

# Molecular target: CaHof1
# Experiment: as above
# Summary of the method: as §1
row,Binder,SPOT peptide array binding signal intensity
1,B1,31

# Molecular target: CaHse1
# Experiment: as above
# Summary of the method: as §1
row,Binder,SPOT peptide array binding signal intensity
1,B1,6

# Molecular target: CaLsb1
# Experiment: as above
# Summary of the method: as §1
row,Binder,SPOT peptide array binding signal intensity
1,B1,0.5

# Molecular target: CaLsb4
# Experiment: as above
# Summary of the method: as §1
row,Binder,SPOT peptide array binding signal intensity
1,B1,3810

# Molecular target: CaMyo5
# Experiment: as above
# Summary of the method: as §1
row,Binder,SPOT peptide array binding signal intensity
1,B1,0.5

# Molecular target: CaNbp2
# Experiment: as above
# Summary of the method: as §1
row,Binder,SPOT peptide array binding signal intensity
1,B1,1
2,B2,≤ 0

# Molecular target: CaRvs167
# Experiment: as above
# Summary of the method: as §1
row,Binder,SPOT peptide array binding signal intensity
1,B1,349
2,B2,≤ 0

# Molecular target: CaRvs167-3
# Experiment: as above
# Summary of the method: as §1
row,Binder,SPOT peptide array binding signal intensity
1,B1,0.5
2,B2,2.5

# Molecular target: CaSho1
# Experiment: as above
# Summary of the method: as §1
row,Binder,SPOT peptide array binding signal intensity
1,B1,≤ 0
2,B2,≤ 0

# Molecular target: CaSla1-D1-D2
# Experiment: as above
# Summary of the method: as §1
row,Binder,SPOT peptide array binding signal intensity
1,B1,1870
2,B2,≤ 0

# Molecular target: CaSla1-D3
# Experiment: as above
# Summary of the method: as §1
row,Binder,SPOT peptide array binding signal intensity
1,B1,0.25
2,B2,≤ 0

# Molecular target: ScAbp1
# Experiment: as above
# Summary of the method: as §1
row,Binder,SPOT peptide array binding signal intensity
1,B1,3
2,B2,1

# Molecular target: ScBbc1
# Experiment: as above
# Summary of the method: as §1
row,Binder,SPOT peptide array binding signal intensity
1,B1,0.5
2,B2,≤ 0

# Molecular target: ScBem1-D1
# Experiment: as above
# Summary of the method: as §1
row,Binder,SPOT peptide array binding signal intensity
1,B1,≤ 0
2,B2,≤ 0

# Molecular target: ScBzz1-D1
# Experiment: as above
# Summary of the method: as §1
row,Binder,SPOT peptide array binding signal intensity
1,B1,24
2,B2,8

# Molecular target: ScBzz1-D2
# Experiment: as above
# Summary of the method: as §1
row,Binder,SPOT peptide array binding signal intensity
1,B1,5
2,B2,≤ 0

# Molecular target: ScCyk3
# Experiment: as above
# Summary of the method: as §1
row,Binder,SPOT peptide array binding signal intensity
1,B1,1
2,B2,≤ 0

# Molecular target: ScFus1
# Experiment: as above
# Summary of the method: as §1
row,Binder,SPOT peptide array binding signal intensity
1,B1,≤ 0
2,B2,15

# Molecular target: ScHof1
# Experiment: as above
# Summary of the method: as §1
row,Binder,SPOT peptide array binding signal intensity
1,B1,7
2,B2,1

# Molecular target: ScHse1
# Experiment: as above
# Summary of the method: as §1
row,Binder,SPOT peptide array binding signal intensity
1,B1,≤ 0
2,B2,≤ 0

# Molecular target: ScLsb1
# Experiment: as above
# Summary of the method: as §1
row,Binder,SPOT peptide array binding signal intensity
1,B1,315
2,B2,≤ 0

# Molecular target: ScLsb2
# Experiment: as above
# Summary of the method: as §1
row,Binder,SPOT peptide array binding signal intensity
1,B1,49.5
2,B2,≤ 0

# Molecular target: ScLsb3
# Experiment: as above
# Summary of the method: as §1
row,Binder,SPOT peptide array binding signal intensity
1,B1,3110
2,B2,≤ 0

# Molecular target: ScLsb4
# Experiment: as above
# Summary of the method: as §1
row,Binder,SPOT peptide array binding signal intensity
1,B1,711
2,B2,≤ 0

# Molecular target: ScMyo3
# Experiment: as above
# Summary of the method: as §1
row,Binder,SPOT peptide array binding signal intensity
1,B1,124
2,B2,≤ 0

# Molecular target: ScMyo5
# Experiment: as above
# Summary of the method: as §1
row,Binder,SPOT peptide array binding signal intensity
1,B1,83.8
2,B2,≤ 0

# Molecular target: ScNbp2
# Experiment: as above
# Summary of the method: as §1
row,Binder,SPOT peptide array binding signal intensity
1,B1,36
2,B2,≤ 0

# Molecular target: ScPex13
# Experiment: as above
# Summary of the method: as §1
row,Binder,SPOT peptide array binding signal intensity
1,B1,300
2,B2,≤ 0

# Molecular target: ScRvs167
# Experiment: as above
# Summary of the method: as §1
row,Binder,SPOT peptide array binding signal intensity
1,B1,1890
2,B2,≤ 0

# Molecular target: ScSho1
# Experiment: as above
# Summary of the method: as §1
row,Binder,SPOT peptide array binding signal intensity
1,B1,3
2,B2,≤ 0

# Molecular target: ScSla1-D1-D2
# Experiment: as above
# Summary of the method: as §1
row,Binder,SPOT peptide array binding signal intensity
1,B1,1390
2,B2,≤ 0

# Molecular target: ScSla1-D3
# Experiment: as above
# Summary of the method: as §1
row,Binder,SPOT peptide array binding signal intensity
1,B1,≤ 0
2,B2,10.2

# Molecular target: SpAbp1-D1
# Experiment: as above
# Summary of the method: as §1
row,Binder,SPOT peptide array binding signal intensity
1,B1,160
2,B2,≤ 0

# Molecular target: SpBbc1
# Experiment: as above
# Summary of the method: as §1
row,Binder,SPOT peptide array binding signal intensity
1,B1,≤ 0
2,B2,1

# Molecular target: SpBzz1-D1
# Experiment: as above
# Summary of the method: as §1
row,Binder,SPOT peptide array binding signal intensity
1,B1,757
2,B2,≤ 0

# Molecular target: SpBzz1-D2
# Experiment: as above
# Summary of the method: as §1
row,Binder,SPOT peptide array binding signal intensity
1,B1,142
2,B2,≤ 0

# Molecular target: SpCyk3
# Experiment: as above
# Summary of the method: as §1
row,Binder,SPOT peptide array binding signal intensity
1,B1,2.5
2,B2,≤ 0

# Molecular target: SpHof1
# Experiment: as above
# Summary of the method: as §1
row,Binder,SPOT peptide array binding signal intensity
1,B1,10.2
2,B2,≤ 0

# Molecular target: SpHof1-2
# Experiment: as above
# Summary of the method: as §1
row,Binder,SPOT peptide array binding signal intensity
1,B1,33.5
2,B2,≤ 0

# Molecular target: SpHof1-3
# Experiment: as above
# Summary of the method: as §1
row,Binder,SPOT peptide array binding signal intensity
1,B1,366
2,B2,≤ 0

# Molecular target: SpHse1
# Experiment: as above
# Summary of the method: as §1
row,Binder,SPOT peptide array binding signal intensity
1,B1,10.5
2,B2,≤ 0

# Molecular target: SpLsb1
# Experiment: as above
# Summary of the method: as §1
row,Binder,SPOT peptide array binding signal intensity
1,B1,101
2,B2,≤ 0

# Molecular target: SpLsb4
# Experiment: as above
# Summary of the method: as §1
row,Binder,SPOT peptide array binding signal intensity
1,B1,2800
2,B2,≤ 0

# Molecular target: SpMyo1
# Experiment: as above
# Summary of the method: as §1
row,Binder,SPOT peptide array binding signal intensity
1,B1,876
2,B2,≤ 0

# Molecular target: SpNbp2
# Experiment: as above
# Summary of the method: as §1
row,Binder,SPOT peptide array binding signal intensity
1,B1,≤ 0
2,B2,≤ 0

# Molecular target: SpPex13
# Experiment: as above
# Summary of the method: as §1
row,Binder,SPOT peptide array binding signal intensity
1,B1,≤ 0
2,B2,≤ 0

# Molecular target: SpRvs167
# Experiment: as above
# Summary of the method: as §1
row,Binder,SPOT peptide array binding signal intensity
1,B1,1860
2,B2,≤ 0

# Molecular target: SpSla1-D1-D2
# Experiment: as above
# Summary of the method: as §1
row,Binder,SPOT peptide array binding signal intensity
1,B1,62
2,B2,≤ 0

# Molecular target: SpSla1-D3
# Experiment: as above
# Summary of the method: as §1
row,Binder,SPOT peptide array binding signal intensity
1,B1,0.5
2,B2,≤ 0
